According to PubChem BioAssay (NCATS):
Where “and” joins values, the source holds several entries; their conditions need not be identical. Equal entries are not always repeated. Results filed as inconclusive are left out. Calls of active or inactive are those of the source. Unless noted, the call rests on the fitted dose curve; in most records, active means well fitted curve in the direction sought with a large enough effect; inconclusive means small, poorly fitted or top-dose-only effect, or another doubt; inactive means no such curve, though single readings can be large; an effect the other way counts as inactive or inconclusive.

Columns and labels:
[1] = Cell Viability - HepG2 (AID 433; calls by dose curve;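 further: potency means the concentration at half of the fitted maximal effect; cells exposed to compound for 40 hours; potency for ATP loss meaning cytotoxicity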); conditions: qHTS
Method in brief: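 ATP luminescence (CellTiter-Glo) after 40 h compound exposure, 37 °C, HepG2, 1500 cells/well, complete medium. Normalized: DMSO = basal, 100 uM tamoxifen = 100% inhibition. AC50 via standard Hill equation.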

[2] = Cellular Toxicity (caspase-3) HUV-EC-C (AID 656); conditions: HUV-EC-C cells, caspase-3 activation (apoptosis), vehicle = 0, 100 µM tamoxifen = 100%; series mostly up to 92.2 µM;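 further: 0% = DMSO basal and 100% = 100 µM tamoxifen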
Method in brief: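 Luminescent caspase-3/7 activation (aminoluciferin substrate cleavage) in HUV-EC-C cells after 16 hr compound exposure, 37°C. Signal normalized to DMSO basal and 100 uM tamoxifen as 100%; AC50 from concentration-response fitted with the Hill equation.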

[3] = Cellular Toxicity (caspase-3) H-4-II-E (AID 663); conditions: H-4-II-E rat hepatoma; Potency: caspase-3 activation; series mostly up to 92.2 µM;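 further: cells exposed to compound for 16 hr before readout; 0% = DMSO basal and 100% = 100 µM tamoxifen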
Method in brief: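 Luminescence from caspase-cleaved aminoluciferin substrate, read 20 min after reagent addition, reports caspase 3/7 activation in rat H-4-II-E cells after 16 hr compound exposure. Normalized to DMSO (basal) and 100 uM tamoxifen (100%); AC50 from Hill fits.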

[4] = Cellular Toxicity (caspase-3) NIH 3T3 (AID 666); conditions: NIH 3T3 caspase-3 activation, apoptosis/toxicity; series mostly up to 92.2 µM;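 further: 0% = DMSO basal and 100% = 100 µM tamoxifen stimulation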
Method in brief: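 Concentration-response qHTS in NIH 3T3 mouse fibroblasts scores caspase-3/7 activation as rising luminescence after 16 hr compound exposure. Signals are scaled between DMSO-only and 100 uM tamoxifen.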

[5] = Cellular Toxicity (caspase-3) Renal Proximal Tubule (AID 667); conditions: renal proximal tubule cells; series mostly up to 91.7 µM;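 further: cells exposed to compound for 16 hours at 37 °C before detection; 0% = DMSO basal and 100% = 10 µM staurosporine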
Method in brief: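 Luminescent caspase 3/7 signal from peptide-aminoluciferin cleavage measures apoptosis in freshly isolated rat kidney proximal tubule cells after 16 h compound exposure. Concentration-response data are normalized to DMSO and 10 uM staurosporine, and AC50 values come from Hill equation fits.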

[6] = MultiTox-Fluor Cytotoxicity Assay - LYMP1-001 - Dead Cells (AID 946); conditions: LYMP1-001 lymphoblastoid cells, dead-cell protease fluorescence; series mostly up to 92.2 µM;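 further: 0% = DMSO and 100% = tetraoctylammonium bromide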
Method in brief: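 Seed 2500 LYMP1-001 cells/well, incubate 5 hr at 37 C; add compound, 16 hr at 37 C; add MultiTox-Fluor reagent, 60 min RT; read dead-cell fluorescence Ex/Em=485/520. Normalize to DMSO and 15 uM tetraoctylammonium bromide.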

[7] = MultiTox-Fluor Cytotoxicity Assay - LYMP1-002 - Live Cells (AID 955); conditions: LYMP1-002 lymphoblastoid live-cell protease fluorescence viability; series mostly up to 46.1 µM;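 further: cells exposed to compound for 16 hours; on the % scale 0 is the no-effect control and ±100 the full control effect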
Method in brief: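 Cytotoxicity in the human lymphoblastoid line LYMP1-002 is measured as loss of live-cell protease activity after 16 h treatment in complete culture medium. AC50 is derived from Hill-equation fits of qHTS concentration-response data.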

[8] = Cell Viability - LYMP2-023 (AID 975); conditions: LYMP2-023 lymphoblastoid cell viability; series mostly up to 92.2 µM;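 further: cells exposed to compound for 24 hours at 37 °C; nearly all actives have a fitted effect of over 55% in size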; further: potency means the concentration at half of the fitted maximal effect
Method in brief: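 Concentration-dependent drop in intracellular ATP measures acute cytotoxicity in a human lymphoblastoid line treated for 24 hours in complete culture medium. AC50 values are taken from Hill-equation fits of qHTS data.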

[9] = Cell Viability - LYMP2-006 (AID 978); conditions: LYMP2-006 lymphoblastoid cell viability, qHTS; series mostly up to 92.2 µM;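 further: cells exposed to compound for 24 hours; on the % scale 0 is the no-effect control and ±100 the full control effect; nearly all actives have a fitted effect of over 60% in size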
Method in brief: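 qHTS, 1536-well; 2500 cells/well, 5 hr 37 C; cpd 24 hr 37 C; CellTiter-Glo 30 min RT; luminescence. Tetraoctylammonium bromide pos. ctrl. AC50 via Hill eqn.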

[10] = Cell Viability - LYMP2-012 (AID 982); conditions: LYMP2-012 lymphoblastoid cell viability qHTS; series mostly up to 92.2 µM;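 further: cellular ATP by luciferase luminescence where a drop means cytotoxicity; cells exposed to compound for one day before reading; 0% = DMSO only and full loss = 92 µM tetraoctylammonium bromide; nearly all actives have a fitted effect of over 55% in size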
[11] = Cell Viability - LYMP2-026 (AID 989); conditions: LYMP2-026 lymphoblastoid cell viability, qHTS; series mostly up to 92.2 µM; further: on the % scale 0 is the no-effect control and ±100 the full control effect; nearly all actives have a fitted effect of over 50% in size
Method in brief: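 Concentration-dependent loss of intracellular ATP in human lymphoblastoid cells after 24 hr at 37 C, quantified by luciferase luminescence. AC50 derived from standard Hill equation.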

[12] = biological target: Vitamin D3 receptor (Homo sapiens) (UniProt P11473); assay: qHTS assay for small molecule agonists of vitamin D receptor signaling (AID 588543; calls by dose curve;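 further: 0% = DMSO basal and 100% = reference agonist control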); conditions: HEK293T VDR-UAS-bla, beta-lactamase ratio, 16 h; series mostly up to 76.8 µM
Chain of Vitamin D3 receptor (Homo sapiens) (P11473 whole entry, looked up): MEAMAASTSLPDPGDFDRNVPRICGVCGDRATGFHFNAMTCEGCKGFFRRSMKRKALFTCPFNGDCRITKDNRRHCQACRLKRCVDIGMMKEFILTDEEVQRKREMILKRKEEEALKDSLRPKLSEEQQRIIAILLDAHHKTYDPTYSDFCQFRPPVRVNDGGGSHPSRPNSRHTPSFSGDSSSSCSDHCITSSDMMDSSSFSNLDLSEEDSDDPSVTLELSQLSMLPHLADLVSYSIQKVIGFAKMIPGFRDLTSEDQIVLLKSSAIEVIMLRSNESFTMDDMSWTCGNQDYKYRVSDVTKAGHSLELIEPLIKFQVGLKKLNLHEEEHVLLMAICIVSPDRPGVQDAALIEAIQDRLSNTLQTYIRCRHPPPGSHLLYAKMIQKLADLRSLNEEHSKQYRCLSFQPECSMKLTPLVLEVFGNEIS
Method in brief: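 β-lactamase reporter, VDR-UAS-bla HEK293T, agonist mode. Cells plated 5 h at 37 °C, compound titration 16 h at 37 °C, CCF4 dye 2 h RT, ratio 460/530 nm. Hill fit → EC50, efficacy vs 50 nM 1α,25-(OH)2D3.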

[13] = biological target: Nuclear receptor subfamily 1 group I member 2 (Rattus norvegicus) (UniProt Q9R1A7); assay: qHTS assay for small molecule activators of the rat pregnane X receptor (rPXR) signaling pathway (AID 651751; call rule not given here; further: 0% is about no effect); conditions: rPXR reporter cells, luciferase (One-Glo), 24 h
Chain of Nuclear receptor subfamily 1 group I member 2 (Rattus norvegicus) (Q9R1A7 whole entry, looked up): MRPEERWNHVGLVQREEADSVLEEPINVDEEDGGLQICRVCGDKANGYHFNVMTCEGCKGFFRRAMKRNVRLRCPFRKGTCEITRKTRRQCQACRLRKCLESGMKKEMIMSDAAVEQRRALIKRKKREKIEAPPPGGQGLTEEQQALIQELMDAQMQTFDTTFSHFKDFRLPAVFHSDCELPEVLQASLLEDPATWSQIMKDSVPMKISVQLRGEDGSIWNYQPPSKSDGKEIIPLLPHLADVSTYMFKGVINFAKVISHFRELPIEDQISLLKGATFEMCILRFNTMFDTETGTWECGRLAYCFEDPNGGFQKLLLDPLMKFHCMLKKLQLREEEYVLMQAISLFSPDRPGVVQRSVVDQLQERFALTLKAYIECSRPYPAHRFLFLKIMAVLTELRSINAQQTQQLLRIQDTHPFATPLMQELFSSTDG

[14] = qHTS assay for small molecule activators of the human pregnane X receptor (PXR) signaling pathway (AID 720659; call rule not given here; further: 0% is about no effect); conditions: DPX-2 HepG2 CYP3A4-luciferase, 24 h; series mostly up to 92.3 µM
[15] = Cell Viability - HUV-EC-C (AID 542); conditions: HUV-EC-C endothelial cell viability, qHTS; series mostly up to 92.2 µM;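 further: cells exposed to compound for 40 hours; on the % scale 0 is the no-effect control and ±100 the full control effect; nearly all actives have a fitted effect of over 35% in size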
Method in brief: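 Decrease in cellular ATP, quantified by luciferase luminescence, reflects toxicity in normal human vascular endothelial HUV-EC-C cells given compound for 40 hr in complete culture medium. Values are AC50s from concentration-response curves.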

[16] = Cell Viability - LYMP2-001 (AID 921); conditions: LYMP2-001 lymphoblastoid cell viability; series mostly up to 92.2 µM; further: nearly all actives have a fitted effect of over 70% in size; further: potency means the concentration at half of the fitted maximal effect
Method in brief: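 CellTiter-Glo luminescence (intracellular ATP) after 24 hr compound exposure at 37 C, 2500 lymphoblastoid cells/well in complete medium. AC50 fitted with standard Hill equation; tetraoctylammonium bromide positive control.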

[17] = Cell Viability - LYMP1-003 - Assay at 40 hr (AID 964); conditions: LYMP1-003 lymphoblastoid viability; series mostly up to 92.2 µM; further: on the % scale 0 is the no-effect control and ±100 the full control effect; nearly all actives have a fitted effect of over 60% in size
Method in brief: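 This qHTS cytotoxicity screen treats human lymphoblastoid cells (LYMP1-003) with compounds for 40 hr and quantifies cellular ATP via luciferase luminescence.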

[18] = Cell Viability - LYMP2-003 (AID 965); conditions: LYMP2-003 lymphoblastoid cell viability; series mostly up to 92.2 µM;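 further: cells exposed to compounds for 24 h before reading; 0% = DMSO only and full effect = 92 µM tetraoctylammonium bromide; nearly all actives have a fitted effect of over 50% in size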
Method in brief: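 CellTiter-Glo luminescence (cellular ATP) after 24 h compound exposure at 37 C in complete medium; 2500 cells/well, 5 h settling beforehand. Concentration-response fitted to standard Hill equation for AC50. Tetraoctylammonium bromide served as positive control.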

[19] = Cell Viability - LYMP2-015 (AID 971); conditions: LYMP2-015 lymphoblastoid cell viability; series mostly up to 92.2 µM; further: nearly all actives have a fitted effect of over 55% in size; further: potency means the concentration at half of the fitted maximal effect
Method in brief: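 Acute toxicity was scored as a concentration-dependent drop in intracellular ATP in lymphoblastoid cells after 24 hr compound exposure in complete medium. Detection used CellTiter-Glo luciferase luminescence.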

[20] = qHTS assay for small molecule disruptors of the mitochondrial membrane potential - 5 hr assay (AID 651755; calls by dose curve; further: nearly all actives have a fitted effect of over 40% in size; further: potency means the concentration at half of the fitted maximal effect); conditions: JC-1-type ratio dye; series mostly up to 92.2 µM
Method in brief: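 HepG2 cells, attached overnight at 37C, were exposed to compound or DMSO for 5 hr at 37C, 5% CO2. Mito-MPS dye was then added for 30 min, and fluorescence read at 490/535 nm (monomers) and 540/590 nm (aggregates).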

COC(=O)c1ccccc1N
inactive: Potency [1] > 92 µM | outcome [2] | Potency [3] | Potency [4] | outcome [5] | outcome [6] | outcome [7] | Potency [8] | Potency [9] | Potency [10] | Potency [11] | outcome [12] | max response [13] -0.835% | outcome [14]

O=C(Cl)c1ccccc1F
inactive: Potency [1] > 92 µM | Potency [15] | outcome [2] | outcome [5] | Potency [16] | outcome [6] | outcome [7] | Potency [17] | Potency [18] | Potency [19] | Potency [8] | Potency [9] | Potency [10] | Potency [11] | outcome [12] | Potency [20] | max response [13] 4.78% | outcome [14]

N#CCCC#N
inactive: Potency [1] > 92 µM | Potency [3] | Potency [4] | outcome [5] | Potency [16] | outcome [6] | outcome [7] | Potency [17] | Potency [18] | Potency [19] | Potency [8] | Potency [10] | outcome [12] | max response [13] 2.24% | outcome [14]

Oc1ccc(Cl)c(Cl)c1
inactive: Potency [15] | outcome [2] | Potency [3] | Potency [4] | outcome [5] | Potency [16] | outcome [6] | Potency [17] | Potency [18] | Potency [19] | Potency [8] | Potency [9] | Potency [10] | Potency [11] | outcome [12] | max response [13] -0.245% | outcome [14]
active: Potency [20] 42.2 µM

Nc1cc(Cl)ccc1Cl
inactive: outcome [2] | Potency [3] | outcome [5] | Potency [16] | outcome [6] | outcome [7] | Potency [17] | Potency [18] | Potency [19] | Potency [8] | Potency [20] | max response [13] 4.7% | outcome [14]

CCCCCOC(=O)c1ccccc1C(=O)OCCCCC
inactive: Potency [1] > 92 µM | Potency [15] | outcome [2] | Potency [3] | Potency [4] | outcome [5] | Potency [16] | outcome [6] | Potency [17] | Potency [19] | Potency [8] | Potency [9] | Potency [10] | outcome [12] | Potency [20] | max response [13] 4.64% and 1.43% | outcome [14]

CC(C)OS(C)(=O)=O
inactive: Potency [1] > 92 µM | Potency [15] | outcome [2] | Potency [3] | Potency [4] | outcome [5] | outcome [6] | outcome [7] | Potency [17] | Potency [18] | Potency [8] | Potency [9] | Potency [10] | Potency [11] | outcome [12] | Potency [20] | max response [13] -0.369% | outcome [14]

Cc1cc(N=Nc2ccccc2C)ccc1N
inactive: Potency [15] | outcome [2] | Potency [3] | Potency [4] | outcome [5] | Potency [16] | outcome [7] | Potency [19] | Potency [8] | Potency [9] | Potency [11] | outcome [12]

BrCC(Br)(Br)Br
inactive: Potency [15] | outcome [2] | Potency [3] | Potency [4] | outcome [6] | outcome [7] | Potency [17] | Potency [18] | outcome [12] | Potency [20] | max response [13] -4.89% | outcome [14]
active: Potency [19] 15.8 µM | Potency [8] 20 µM

O=[N+]([O-])c1ccc(Cl)c(Cl)c1Cl
inactive: Potency [1] > 92 µM | Potency [15] | Potency [4] | outcome [5] | outcome [7] | Potency [17] | Potency [18] | Potency [19] | Potency [8] | Potency [9] | Potency [10] | Potency [11] | outcome [12] | Potency [20] | max response [13] -4.87% | outcome [14]

O=[N+]([O-])c1ccc2c3c(cccc13)CC2
inactive: Potency [1] > 92 µM | Potency [15] | outcome [2] | Potency [3] | Potency [4] | Potency [16] | outcome [6] | outcome [7] | Potency [17] | Potency [18] | Potency [19] | Potency [8] | Potency [9] | Potency [10] | outcome [12] | outcome [14]

Clc1ccc(C(c2ccccc2Cl)C(Cl)(Cl)Cl)cc1 (configuration not stated)
inactive: Potency [1] > 92 µM | Potency [15] | outcome [2] | Potency [3] | Potency [4] | outcome [5] | Potency [16] | outcome [6] | outcome [7] | Potency [17] | Potency [19] | Potency [8] | Potency [9] | Potency [11] | outcome [12]

CN(C)c1ccc(N(C)C)cc1
inactive: Potency [3] | Potency [4] | outcome [7] | Potency [17] | Potency [8] | Potency [20] | outcome [14]
active: Potency [16] 50.1 µM

ClC(Br)Br
inactive: Potency [1] > 92 µM | Potency [15] | outcome [2] | Potency [3] | Potency [4] | outcome [5] | outcome [6] | outcome [7] | Potency [17] | Potency [18] | Potency [19] | Potency [8] | Potency [9] | Potency [10] | Potency [11] | Potency [20] | max response [13] 0.757% | outcome [14]

CC(C)[N+](=O)[O-]
inactive: Potency [15] | Potency [3] | Potency [4] | outcome [5] | Potency [16] | outcome [6] | outcome [7] | Potency [17] | Potency [19] | Potency [8] | Potency [9] | Potency [10] | Potency [11] | outcome [12] | max response [13] 1.27% | outcome [14]

C=CC(=O)OC
inactive: Potency [1] > 92 µM | Potency [15] | outcome [2] | Potency [4] | outcome [5] | Potency [16] | outcome [6] | Potency [17] | Potency [18] | Potency [19] | Potency [8] | Potency [9] | Potency [11] | outcome [12] | Potency [20] | max response [13] 0.297% | outcome [14]

O=C(O)c1cccc(Cl)c1
inactive: Potency [1] > 92 µM | Potency [15] | Potency [3] | Potency [4] | outcome [5] | Potency [16] | outcome [6] | outcome [7] | Potency [17] | Potency [19] | Potency [8] | Potency [10] | Potency [11] | outcome [12] | Potency [20] | max response [13] 0.516% | outcome [14]
